Source: PubChem BioAssay
This is one part of the list. A number with no mark means an inactive call. Calls of active or inactive are those of the source.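 Rule for the calls: active = inhibition reaching about 45% at 4 µM in either replicate (limit read from the data); inactive = the rest.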

Test: PMA/ionomycin-induced NF-kB reporter inhibitors, Jurkat retest, confirmation, T-cell NF-kB inhibitor project, cell-based, luminescence, single concentration (AID 435020);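 note: plate controls were PMA/ionomycin stimulated DMSO wells for no effect and unstimulated DMSO wells for full effect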
Details: Jurkat NF-kB luciferase, 16 h, at 4 µM, hits give high values

SMILES	inhibition
COc1ccc(CS(=O)/C(Cl)=C(/Cl)C(=O)Nc2ccc(OC)nc2)cc1 (stereo not given)	95.7% (active)
CC(C)c1ccc(NC(=O)NC2CCCCC2)cc1	-175%
CC(C)CC(=O)N/C(N)=N/c1nc2ccccc2s1	-131%
COc1ccccc1N1CCN(C(=O)c2cc(=O)c3cc(C)cc(C)c3o2)CC1	54% (active)
O=C(NC(Nc1nc2ccc([N+](=O)[O-])cc2s1)(C(F)(F)F)C(F)(F)F)c1ccccc1	80.7% (active)
COc1ccc(CC(=O)Nc2nc(-c3ccc(F)c(F)c3)cs2)cc1OC	58.5% (active)
c1cnc(N2CCN(c3ccc4ccccc4n3)CC2)nc1	-107%
Cc1cccc(N(C)C(=O)c2cc3c(=O)[nH]c4ccc(C)cc4c3s2)c1	16.9%
O=C(Nc1ccc(CSc2ccccc2)cc1)c1ccc(CN2CCOCC2)cc1	62.3% (active)
Cc1ccc(-n2ncc3c2CC(C)(C)CC3NC(=O)Cc2c(C)noc2C)cc1 (stereo not given)	-15.6%
CCOc1ccc2[nH]c3nc(SCC(=O)NC4CCCC4)nnc3c2c1	14.2%
CSc1nc(N(C)NC(=O)c2cccc(C)c2)c2ccccc2n1	57.2% (active)
Cc1cc(N)n2nc(-c3ccc(C(C)(C)C)cc3)cc2n1	-164%
O=C(CCNC(=O)c1ccc(Br)cc1)Nc1cccc(S(=O)(=O)N2CCCCC2)c1	0.65%
CC(=O)c1ccc(Oc2cc(C)nc(-n3nc(C)cc3C)n2)cc1	58.9% (active)
CCCOc1ccccc1C1CC(=O)Nc2cc3c(cc21)OCO3 (stereo not given)	62% (active)
O=C(Nc1ccccc1Cl)/C(Cl)=C(\Cl)S(=O)c1ccccc1 (stereo not given)	59.8% (active)
Cc1ccc(S(=O)(=O)C2(S(=O)(=O)c3ccc(C)cc3)CCCC2)cc1	24.9%
COc1ccc(CNS(=O)(=O)c2cc(-c3cc(C)no3)ccc2C(C)C)cc1	41.9%
CCOc1ccccc1NC(=O)Cn1nnc(C(=O)NCc2cccs2)c1N	51.6% (active)

SMILES	inhibition
Cc1c(/C=N\NC(=O)c2cc3ccccc3o2)c2ccccc2n1C	-0.3%
Cn1nccc1C(=O)NC1CCCc2c1cnn2-c1ccccc1F (stereo not given)	68.1% (active)
CCOC(=O)c1ccc(NC(=O)Cn2cnc3cc(C)c(C)cc32)cc1	66.2% (active)
Cc1ccc(SCCSc2ncccn2)cc1	-64.3%
COc1ccccc1NC1=NC(c2ccc(Cl)cc2)N=C(N)N1 (stereo not given)	18.7%
CCOc1cc(C(=O)N2CCc3cc(OC)c(OC)cc3C2)ccc1OC(F)F	57.9% (active)
Cc1cccc(-n2c(C)cc(/C=N\NC(=O)c3cccs3)c2C)c1	6.7%
Cn1c(-c2ccc(C(F)(F)F)cc2)cc2onc(-c3ccccc3)c2c1=O	-121%
Cn1nccc1C(=O)NC1CCCc2c1cnn2-c1ccc(F)cc1F (stereo not given)	76.3% (active)
COc1ccc(-c2csc(-c3cccs3)n2)cc1OC	-54.3%
COc1ccccc1C1C2=C(COC2=O)Nc2cc3c(cc21)OCO3 (stereo not given)	23.4%
COc1ccc(-c2csc(Nc3ccccn3)n2)cc1	16.1%
CC[C@]1(O)CC2CN(CCc3c([nH]c4ccccc34)[C@@](C(=O)OC)(c3cc4c(cc3OC)N(C=O)[C@H]3[C@@](O)(C(=O)OC)[C@H](OC(C)=O)[C@]5(CC)C=CCN6CC[C@]43[C@@H]65)C2)C1 (stereo not given in full)	62.8% (active)
CC(=O)Nc1ccc(Nc2c3ccccc3nc3ccccc23)cc1	26.9%
O=C(NCCC1CCCCN1S(=O)(=O)c1cccs1)C(=O)Nc1ccc(F)cc1F (stereo not given)	-3.5%
Cc1ccc2nc(-c3ccc(NC(=O)CN(C)S(=O)(=O)c4ccccc4)cc3)sc2c1	-82.4%
Oc1cccc(/C=N/Nc2ccc(Cl)nn2)c1O	0.85%
Cc1cccc(NS(=O)(=O)c2ccc(-c3cnc(C4CC4)o3)cc2)c1	53.5% (active)
O=C(/C=C/c1ccc([N+](=O)[O-])o1)NNC(=O)c1ccc(F)cc1	45.4%
N=c1c2c(-c3ccccc3)c(-c3ccccc3)n(Cc3ccccc3)c2ncn1CCCO	24.1%
